Sfp inh: qHTS Assay for Inhibitors of Bacillus subtilis Sfp phosphopantetheinyl transferase (PPTase) | Biochemical Sfp PPTase activity, qHTS | Potency, µM, inactives show largest response in the series, negative = inhibition, most hits filed as inhibitors | hit rate 3.5% among 310,000 | AID 1490, 2009;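 also: the enzyme is Sfp with the accession as filed and its product quenches rhodamine fluorescence; 0% = enzyme reaction without inhibitor and -100% = no enzyme wells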
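Fluorescence-quenching assay: 15 nM Sfp-PPTase preincubated 15 min at room temperature with compound, then 5 uM rhodamine-CoA and 12.5 uM BHQ-2-labelled YbbR peptide added. Fluorescence (ex 525/em 598 nm) read at start and after 30 min; difference gives rate.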
12-LOX inh: Primary qHTS assay for inhibitors of human arachidonate 12S-lipoxygenase (ALOX12): Round 2 | Polyunsaturated fatty acid lipoxygenase ALOX12 (Homo sapiens), P18054 | purified 12hLO, xylenol orange hydroperoxide absorbance | Potency, µM (top dose mostly 108 µM), inactives show at the highest dose activity change, negative = inhibition, actives largely listed as inhibitors | hit rate 1.1% among 580,000; also: % is scaled to controls: 0 for no effect and ±100 for the full control effect
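Purified human 12hLO at 150 nM in 25 mM Hepes, 0.01% Triton X-100, pH 7.0, preincubated 15 min at room temperature with compound. Reaction started with 40 uM arachidonic acid, 30 min at room temperature. Hydroperoxide measured by Fe-xylenol orange, 573/405 nm absorbance ratio.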
JMJD2A Tudor: qHTS Assay for Inhibitors of JMJD2A-Tudor Domain. Potency, µM (highest dose often 114 µM), for inactives: at the top dose activity change, negative = inhibition, most hits filed as inhibitors. hit rate 4.4% among 390,000. AlphaScreen JMJD2A-Tudor / H3K4me3 peptide binding. Lysine-specific demethylase 4A (Homo sapiens), O75164. AID 504339, 2011; also: % is scaled to controls: 0 for no effect and ±100 for the full control effect; nearly all actives have a fitted effect of over 50% in size
BAZ2B block: qHTS Assay for Inhibitors of BAZ2B. AID 504333, 2011. Bromodomain adjacent to zinc finger domain protein 2B (Homo sapiens), Q9UIF8. Potency, µM (highest dose often 114 µM), for the others: top-dose activity change, negative = inhibition, hits mostly inhibitors. hit rate 4.4% among 360,000. AlphaScreen BAZ2B-H3K14Ac peptide displacement; also: % is scaled to controls: 0 for no effect and ±100 for the full control effect; nearly all actives have a fitted effect of over 60% in size
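BAZ2B (50 nM) with biotin-H3(5-23)K14Ac peptide (50 nM) in PBS pH 7.4, 0.01% Tween-20, preformed 30 min, then compound 30 min at room temperature; top concentration 110uM. AlphaScreen streptavidin donor/nickel chelate acceptor beads (10 ug/mL final), 20 min dark, signal read.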
G9a inh: qHTS Assay for Inhibitors of Histone Lysine Methyltransferase G9a; Histone-lysine N-methyltransferase EHMT2 (Homo sapiens), Q96KQ7; G9a H3K9 monomethylation, AlphaScreen, 2 h; Potency, µM (series often up to 102 µM), without a hit: at the highest dose activity, negative = inhibition, actives largely listed as inhibitors; hit rate 8.8% among 350,000; also: % is scaled to controls: 0 for no effect and ±100 for the full control effect; nearly all actives have a fitted effect of over 75% in size
Target sequence (Q96KQ7 913-1193 limits assumed): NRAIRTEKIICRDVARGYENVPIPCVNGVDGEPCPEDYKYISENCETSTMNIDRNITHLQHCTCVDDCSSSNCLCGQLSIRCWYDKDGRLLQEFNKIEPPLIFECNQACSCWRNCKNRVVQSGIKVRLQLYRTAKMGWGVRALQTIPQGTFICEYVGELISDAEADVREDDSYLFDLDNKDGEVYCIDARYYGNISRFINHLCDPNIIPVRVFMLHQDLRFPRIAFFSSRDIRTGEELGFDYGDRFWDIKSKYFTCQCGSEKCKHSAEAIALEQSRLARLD
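Enzyme 20 nM + cpd, 15 min RT; add b-H3K9 pep 500 nM / SAM 20 uM; 2 h RT; anti-H3K9me1 Ab 0.5 ug/mL + SA donor / anti-rabbit acceptor beads 20 ug/mL each, 10 min; AlphaScreen read.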
HP1b binding inh: HTS for Inhibitors of HP1-beta Chromodomain Interactions with Methylated Histone Tails; AlphaScreen HP1-beta / biotin-H3K9me3 peptide binding; hit rate 0.56% among 390,000; Potency, µM (highest dose often 114 µM), for the others: top-dose activity change, negative = inhibition, usual class: inhibitors; also: nearly all actives have a fitted effect of over 70% in size
Target sequence (P83916 whole entry, looked up): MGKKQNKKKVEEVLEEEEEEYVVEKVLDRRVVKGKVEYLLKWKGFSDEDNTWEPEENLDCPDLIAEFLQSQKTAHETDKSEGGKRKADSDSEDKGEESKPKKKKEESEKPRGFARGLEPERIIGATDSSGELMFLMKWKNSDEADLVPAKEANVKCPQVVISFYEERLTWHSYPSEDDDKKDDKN
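Compound inhibition of the preformed complex between 50 nM HP1-beta and 50 nM biotinylated H3K9me3 peptide was read by AlphaScreen. Buffer was PBS pH 7.4 with 0.01% Tween-20. Incubations ran 30 min at room temperature, with 10 ug/mL donor/acceptor beads.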
* marks the source's active call; other numbers are inactive results; ? = inconclusive; . = not tested or not shown; ! = not confirmed by another sample; [ ] = dose if it differs, or a comment. Only some compounds are listed: those with a hit (about 8.7% of all), similar ones and a draw of the others. Calls follow the shape of the dose curve; as a rule, active = well fitted curve in the direction sought with a large enough effect; inconclusive = small, poorly fitted or top-dose-only effect, or another doubt; inactive = no such curve, though single readings can be large; an effect the other way counts as inactive or inconclusive. Potency is read from the fitted curve at half-maximal effect.

SMILES	Sfp inh	12-LOX inh	JMJD2A Tudor	BAZ2B block	G9a inh	HP1b binding inh
O=C(Nc1ncccc1O)c1ccc(OCC2CCCO2)cc1 (stereo not drawn)	0%	15%	-24%	79µM*	-8%	39%
Clc1ccc(Nc2ncc(-c3cccnc3)c3c2OCC3)cc1	.	10%[176 µM]	.	.	.	.
COc1ccc(C(=N/O)/C(=N/O)c2ccc(OC)cc2)cc1	10%	-5%	-34%	-24%	-2%[12.7 µM]	9%
COC(=O)c1scc(-c2ccc(C)cc2)c1S(=O)(=O)N1CCN(c2ccc(F)cc2)CC1	.	?	-28%	-29%	?	?
COc1ccc(-c2nc(CNC(=O)NC(C)C)c(C)o2)cc1	.	7%	.	.	.	.
CC(=O)Nc1cccc(NC(=S)Nc2ccc(F)cc2F)c1	40µM*	-14%	-23%	10%	?	21%
O=C(OCC(=O)c1cccs1)c1ccccc1	13%	31%	-4%	-34%	?	46%
CCNC(=O)NC(=O)CSc1nc(C2CC2)nc2ccccc12	.	35%	.	.	.	.
Cc1ccccc1CC1(CO)CCCN(C(=O)c2ccoc2)C1 (stereo not drawn)	.	2%	.	.	.	.
CSCCC1Nc2ccc(S(=O)(=O)N3CCOCC3)cc2NC1=O (stereo not drawn)	10%	0%	-19%	.	3.2µM*	29%
Cc1nnnn1-c1ccc(C(=O)Nc2ccc3c(c2)C(=O)N2CCC[C@H]2C(=O)N3)cc1	.	47%	.	.	.	.
COc1cccc(C2/C(=C(/O)c3ccccc3)C(=O)C(=O)N2CCCC(=O)O)c1 (stereo not drawn)	5%	46%	50µM*	?	?	5%
CCOC(=O)c1c(NC(=O)c2cccs2)sc(C(=O)N(C)C)c1C	?	?	-8%	2%	?	-13%
COC(=O)[C@H]1CCCN1C(=O)[C@@H]1[C@@H](NC(=O)Nc2ccc(F)cc2F)CCN1C(=O)c1cccn1C	.	42%	.	.	.	.
CCOC(=O)c1nc2sc(C)c(C)c2c(=O)[nH]1	13%	-5%	?	-1%	-11%	12%
O=C(OCc1ccc(Br)cc1)c1ccccc1[N+](=O)[O-]	.	3%	.	.	.	.
CCN(Cc1ccccc1)C(=O)CCc1nc(CN2CCN(C(=O)c3ccc([N+](=O)[O-])cc3)CC2)no1	9%	?	-10%	-33%	79µM*	36%
COc1ccc(-c2cc(-c3ccccc3)no2)cc1	.	12%	1%	10%	6%[2.33 µM]	38%
Cc1ccc(C2Cn3nnc(-c4noc(-c5ccncc5)n4)c3CO2)cc1 (stereo not drawn)	.	41%	.	.	.	.
Cc1cccc(NC(=S)NNC(=O)c2cccc([N+](=O)[O-])c2)c1	0%	303%	-24%	?	20µM*	1%
O=C(NC1CCCCCC1)C(=S)NC1CCCCC1	20µM*	-9%	-28%	17%	35µM*	32%
CCOc1ccccc1NC(=O)C(NCCN(C)C)c1ccccc1 (stereo not drawn)	79µM*	4%	22µM*	50µM*	10µM*	-5%
CCn1c(-c2cc(-c3ccccc3)sc2N)n[nH]c1=S	-26%	0%	-29%	-20%	1.1µM*	27%
CCCCCC(=O)Nc1nc(C)c(-c2csc(Nc3cc(OC)ccc3OC)n2)s1	9%	?	50µM*	28µM*	7.1µM*	?
CC1=CC(c2ccccc2)n2nc(NS(=O)(=O)c3ccc(C)cc3)nc2N1 (stereo not drawn)	5%	5%	-12%	?	18µM*	27%
SMILES	Sfp inh	12-LOX inh	JMJD2A Tudor	BAZ2B block	G9a inh	HP1b binding inh
CCCCCC1CCC(c2n[nH]c(=S)n2C)CC1 (stereo not drawn)	-19%	?	4%	?	?	34%
CNC(=O)CCC[C@@H]1[C@H]2CCCN3CCC[C@@H](CN1C(C)=O)[C@@H]23	.	22%	.	.	.	.
O=C(CCN1CCCCC1)N/N=C/c1c[nH]c2ccccc12	8%	99%	-14%	-6%	?	26%
COc1cc(NC(=O)CN2CCN(c3ccccn3)CC2)cc(OC)c1OC	13%	-2%	0%	4%	45µM*	2%
CC(C)CN(C(=O)CCCc1nc2ccccc2c(=O)[nH]1)c1c(N)n(Cc2ccccc2)c(=O)[nH]c1=O	.	?	-10%	13%	40µM*	17%
Cc1ccc(-n2c(C)c([N+](=O)[O-])c3ccc(O)c(CN(C)C)c32)cc1	18%	0%	-18%	-37%	?	?
O=[N+]([O-])c1cc(-c2cnc3ccccc3n2)ccc1Cl	2%	-9%	-34%	-20%	-3%	-22%
Cc1cccc(C(=O)N2CCC(=O)N(C(COCc3cccc(Cl)c3)Cc3ccccc3)CC2)c1 (stereo not drawn)	1%	?	-17%	-8%	79µM*	57%
Cc1cc(C(=O)N2CCC3(CC2)c2[nH]c4ccccc4c2CCN3C)n(C)n1	.	40%	.	.	.	.
Cc1ccc2c(c1)N(C)/C(=C/c1cccc[n+]1C)S2	-24%	?	?	?	6.3µM*	-25%
Brc1ccc(C2=Nn3c(nnc3-c3cccnc3)SC2)s1	-1%	.	50µM*	0%	18%[12.7 µM]	34%
Cc1ccccc1N(Cc1cc(=O)[nH]c2ccccc12)C(=O)C(C)C	0%	?	-17%	-1%	79µM*	-4%
C#CCOCCOCCOCCNc1nc(N2CCN(C(=O)[C@H](CCC(=O)O)n3cc(C(N)[C@H](C)CC)nn3)CC2)nc(N2CCN(C(=O)[C@H](Cc3ccc(O)cc3)n3cc(C(N)[C@H](C)CC)nn3)CC2)n1 (stereo partly drawn)	9%	.	40µM*	50µM*	-130%[59 µM]	76%
Cc1ccc(OCC(=O)N/N=C/C=C/c2ccco2)c(Br)c1	50µM*	40µM*	?	-29%	45µM*	-10%
COCCn1ccc2c(C3=CCOCC3)nc(-c3cccc(CO)c3)cc21	.	8%[176 µM]	.	.	.	.
NS(=O)(=O)c1cccc(NC(=O)c2cccc(S(=O)(=O)N3CCCCCC3)c2)c1	.	?	-3%	.	.	26%
C/C(CCN1CCc2nc(-c3ccccc3)c(-c3ccccc3)cc2C1)=N\O[C@H](C)c1cn([C@H](CO)Cc2ccccc2)nn1	4%	.	.	-34%	50µM*	.

High-throughput results as filed in PubChem.
